In PubChem BioAssay AID652126 (The Scripps Research Institute Molecular Screening Center, 2013):
Out of some 370,000 compounds screened, about 3,700 (1%) were called active.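 How the source made its calls: active means activation above the mean over all tested compounds plus 3 SD (cut at about 0.9% in these data); inactive means the rest.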 The full list was thinned out, with actives kept by preference.

These molecules were tested on Nuclear hormone receptor DAF-12 (Strongyloides stercoralis) (assay: ssDAF-12 driven luciferase reporter activation – cell-based, luminescence, HEK293, GRIP1 co-expression, lit1-tk-luc, primary screen (AID 652126;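 further: 0% = DMSO-only wells and 100% = 3 µM delta7-dafachronic acid wells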)). Conditions: HEK293 ssDAF-12/GRIP1 lit1-tk-luc reporter, at 6.8 µM, hits give high values.

Q: How did the activation turn out when `c1cncc(CNCCc2c[nH]c3ccccc23)c1` was run?
A: -0.72% (inactive)

Q: With `Clc1ccc2nc3c(c(-c4ccccc4)c2c1)CNCC3` as the molecule, how does the activation read?
A: -0.92% (inactive)

Q: For `Cc1ccc(OC(=O)N(C)C[C@@H]2OCc3cnnn3CCCC(=O)N([C@H](C)CO)C[C@@H]2C)cc1`, which activation is on record?
A: -0.97% (inactive)

Q: For `CO[C@H]([C@H](C)/C=C/N(C)C=O)[C@@H](C)C(=O)CC[C@H](C)[C@H](O)[C@H](C)[C@H]1OC(=O)/C=C/C(C)=C/[C@H](O)[C@H](OC)C[C@@H]2C=CC[C@@H](C[C@H](OC)[C@@]3(CO3)[C@@H](OC)C[C@@H](OC)[C@@H]1C)O2`, which activation is on record?
A: -0.84% (inactive)

Q: For `COc1ccc(CNCCc2ccc3c(c2)OCO3)c(OC)c1OC`, which activation is on record?
A: -0.57% (inactive)

Q: How did the activation turn out when `C[C@]12CCC3C(CC[C@H]4[C@H](O)[C@H](O)CC[C@]34C)C1CC[C@@H]2O` (stereo not given in full) was run?
A: -0.82% (inactive)

Q: With `Cc1ccccc1CCC[C@@H](CC1CCCCC1)CN(C)C(=O)Oc1ccccc1` as the molecule, how does the activation read?
A: -1.05% (inactive)

Q: With `N#CC1=C(N)Oc2c(c(=O)oc3ccccc23)C1c1ccccc1OC(=O)c1cccs1` (stereo not given) as the molecule, how does the activation read?
A: 1.09% (active)

Q: Which activation does the source give for `COc1ccc(C2C=C(C)Oc3c2c(=O)oc2ccccc32)cc1OC` (stereo not given) here?
A: -0.69% (inactive)

Q: How did the activation turn out when `COc1ccc(CNCCc2c[nH]c3ccccc23)cc1OC` was run?
A: 1.6% (active)

Q: How did the activation turn out when `CN(C)c1nc(N(C)C)nc(N(C#N)CCCl)n1` was run?
A: -1.19% (inactive)

Q: With `COP(=O)(Sc1ccccc1)C(Cc1ccccc1)NC(=O)OCc1ccccc1` (stereo not given) as the molecule, how does the activation read?
A: -1.15% (inactive)

Q: How did the activation turn out when `COc1ccc2c(c1)NP(=S)(c1ccccc1)N2` (stereo not given) was run?
A: 1.75% (active)

Q: Which activation does the source give for `Cc1cc(C)c2c(c1)NP(=S)(c1ccccc1)N2` (stereo not given) here?
A: -0.09% (inactive)

Q: `COc1c(O)ccc2c1-c1c3c(cc4c1C(C2)N(C)CC4)OCO3` (stereo not given) was tested. Which activation did it give?
A: -0.77% (inactive)

Q: `CCOP(=S)(OCC)C(O)CCCCCn1c(=O)c(F)cn(C2CCCO2)c1=O` (stereo not given) was tested. Which activation did it give?
A: 1.73% (active)

Q: How did the activation turn out when `O=c1c2ccccc2nc(/C=C/c2ccc(F)cc2)n1-c1ccccc1O` was run?
A: -0.65% (inactive)

Q: `O=C(CSC1c2ccccc2-c2ccccc21)N/N=C/c1ccccc1` was tested. Which activation did it give?
A: -0.76% (inactive)

Q: With `CN(C)S(=O)(=O)c1cc(C(=O)N2CCC(C(=O)O)(c3ccccc3)CC2)ccc1Cl` as the molecule, how does the activation read?
A: -1.1% (inactive)

Q: How did the activation turn out when `CCNc1nc2[nH]c(=O)c3c(c2s1)OC(N)=C(C#N)C3c1cccs1` (stereo not given) was run?
A: -0.98% (inactive)
